High-throughput results: PubChem, National Center for Advancing Translational Sciences (NCATS)
An excerpt weighted towards active compounds, which were near 9.8% of everything screened.
CBFb RUNX1 block = qHTS Assay for Compounds Blocking the Interaction Between CBF-beta and RUNX1 for the Treatment of Acute Myeloid Leukemia | Runt-related transcription factor 1 (Homo sapiens) + Core-binding factor subunit beta … | AlphaScreen CBFb-His/RUNX1-biotin binding, biochemical | Potency, µM (titrated, usually from 59.8 µM), inactives show top-dose activity, negative = inhibition, usual class: inhibitors | 230,000 tested, under 10 active; active means well fitted curve in the direction sought with a large enough effect; inconclusive means small, poorly fitted or top-dose-only effect, or another doubt; inactive means no such curve, though single readings can be large; an effect the other way counts as inactive or inconclusive; further: % of control where 0% means no effect
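Room-temperature protein-protein interaction test with 30 nM each of His-tagged CBF-beta and biotinylated RUNX1, 15 min with compound, then 90 min with nickel plus streptavidin beads. Signal read in AlphaScreen mode.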
HPGD inh = qHTS Assay for Inhibitors of HPGD (15-Hydroxyprostaglandin Dehydrogenase); 15-hydroxyprostaglandin dehydrogenase [NAD(+)] (Homo sapiens), P15428; purified HPGD, NADH fluorescence kinetic, PGE2 substrate; Potency, µM, without a hit: top-dose activity change, negative = inhibition, usual class: inhibitors; 150,000 tested, 4.3% active; further: potency means the concentration at half of the fitted maximal effect; on the % scale 0 is the no-effect control and ±100 the full control effect
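NADH formation kinetics: reaction with 30 uM PGE2 and 1 mM NAD+ (final), 20 nM enzyme, Tris-HCl pH 8 with Tween 20, after 15 min compound preincubation at room temperature. Fluorescence change, last versus first of five reads.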
ALDH1A1 inh-1 = qHTS Assay for Inhibitors of Aldehyde Dehydrogenase 1 (ALDH1A1); Potency, µM (highest dose often 75.3 µM), for inactives: top-dose activity, negative = inhibition, usual class: inhibitors; 220,000 tested, 7.3% active; Aldehyde dehydrogenase 1A1 (Homo sapiens), P00352; Purified ALDH1A1, NADH fluorescence, propionaldehyde substrate;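 further: potency means the concentration at half of the fitted maximal effect; plate controls were no enzyme wells and a reference inhibitor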
Target sequence (P00352 whole entry, looked up): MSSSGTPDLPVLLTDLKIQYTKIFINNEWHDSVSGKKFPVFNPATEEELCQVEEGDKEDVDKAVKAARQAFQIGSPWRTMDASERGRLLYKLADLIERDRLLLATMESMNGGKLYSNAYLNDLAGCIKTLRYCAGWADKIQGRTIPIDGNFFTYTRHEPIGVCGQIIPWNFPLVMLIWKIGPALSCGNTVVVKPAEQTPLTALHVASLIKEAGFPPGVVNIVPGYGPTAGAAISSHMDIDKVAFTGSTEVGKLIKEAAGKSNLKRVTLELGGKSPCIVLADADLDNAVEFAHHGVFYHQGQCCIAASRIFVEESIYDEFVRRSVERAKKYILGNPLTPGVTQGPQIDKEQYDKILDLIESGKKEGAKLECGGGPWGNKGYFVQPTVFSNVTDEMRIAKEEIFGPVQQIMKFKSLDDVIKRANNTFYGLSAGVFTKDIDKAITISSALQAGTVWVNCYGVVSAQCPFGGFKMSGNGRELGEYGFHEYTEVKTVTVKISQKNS
HTT ATP protect = qHTS Multiplex Assay to Identify Dual Action Probes in a Cell Model of Huntington: Cytoprotection (ATP); PC12 HTT-Q103 induced, cytoprotection, ATP luminescence, 40 h; Potency, µM (highest dose often 56.4 µM), inactives show cytoprotection (ATP increase), hits mostly activators; 230,000 tested, 0.14% active; AID 1471, 2008; active means well fitted curve in the direction sought with a large enough effect; inconclusive means small, poorly fitted or top-dose-only effect, or another doubt; inactive means no such curve, though single readings can be large; an effect the other way counts as inactive or inconclusive; further: potency means the concentration at half of the fitted maximal effect; % of control where 0% means no effect; nearly all actives have a fitted effect of over 45% in size
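Compounds were screened for protection of PC12 cells against cell death after tebufenozide induction (100 nM final) of mutant Huntingtin exon 1 (Q103) fused to GFP.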
HttQ103 aggreg = qHTS Multiplex Assay to Identify Dual Action Probes in a Cell Model of Huntington: Aggregate Formation (GFP); 220,000 tested, 1.1% active; PC12 HttQ103-GFP aggregates, Acumen cytometry, 40 h; Potency, µM (doses to about 46.1 µM), without a hit: at the highest dose activity change, negative = inhibition, actives largely listed as inhibitors; active means well fitted curve in the direction sought with a large enough effect; inconclusive means small, poorly fitted or top-dose-only effect, or another doubt; inactive means no such curve, though single readings can be large; an effect the other way counts as inactive or inconclusive; further: potency means the concentration at half of the fitted maximal effect; on the % scale 0 is the no-effect control and ±100 the full control effect; nearly all actives have a fitted effect of over 60% in size
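PC12/HTTQ103-GFP, ecdysone-inducible; teb 100 nM; cpd qHTS titration; GFP aggregates read on laser cytometer, Ex 488/Em 500-530 nm.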
KDM4E inh = qHTS Assay for Inhibitors of Human Jumonji Domain Containing 2E (JMJD2E); Lysine-specific demethylase 4E (Homo sapiens), B2RXH2; JMJD2E catalytic domain, FDH-coupled NADH fluorescence (FDH is formaldehyde dehydrogenase); Potency, µM (highest dose often 57.1 µM), for inactives: at the highest dose activity change, negative = inhibition, hits mostly inhibitors; 230,000 tested, 1.6% active;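 further: potency means the concentration at half of the fitted maximal effect; 0% = wells with enzyme and -100% = buffer wells without enzyme; nearly all actives have a fitted effect of over 50% in size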
HPGD inh cf = Confirmation qHTS Assay for Inhibitors of HPGD (15-Hydroxyprostaglandin Dehydrogenase) | recombinant HPGD, NADH fluorescence, PGE2 substrate | shares compounds with HPGD inh | 90 tested, 90% active | Potency, µM (doses to about 57.1 µM), inactives show at the highest dose activity change, negative = inhibition, usual class: inhibitors; calls by dose curve
ALDH1A1 inh-2 = Inhibitors of Aldehyde Dehydrogenase 1 (ALDH1A1): Followup Confirmation and Counterscreen. shares compounds with ALDH1A1 inh-1. purified ALDH1A1, NADH fluorescence, propionaldehyde/NAD+. Potency, µM (highest dose often 57.1 µM), inactives show at the top dose activity change, negative = inhibition, actives largely listed as inhibitors. 90 tested, 90% active; calls by dose curve
* = called active by the depositor; u = inconclusive; x = not tested or not shown; [ ] = another dose, or the depositor's remark. Unless noted, the call rests on the fitted dose curve; in most records, active means well fitted inhibition curve with a large enough effect (not every such curve was filed as active); inconclusive means small, poorly fitted or top-dose-only effect, or another doubt; inactive means no such curve, though single readings can be large or run the other way.

SMILES | CBFb RUNX1 block | HPGD inh | ALDH1A1 inh-1 | HTT ATP protect | HttQ103 aggreg | KDM4E inh | others
COc1ccc(CN2C(=O)NC(=O)/C(=C\c3ccco3)C2=O)cc1 | x | x | u | 27%[10 µM] | 0% | -25%
CC(C)(C)C(O)C(Cc1ccc(Cl)cc1Cl)n1cncn1 (configuration not stated) | 17% | x | x | x | x | x
O=c1[nH]c(=O)n(-c2ccccc2)c(O)c1/C=C1/C(c2ccccc2)=Nc2ccccc21 | 13% | 25µM* | u | -27%[10 µM] | -15% | u
Cc1ccc(-c2nc(N3CCOCC3)s[n+]2-c2ccccc2)cc1 | 4% | 0.16µM* | 2.5µM* | x | -17% | -25% | HPGD inh cf=3.2µM*
S=C(Nc1ccccc1)N1CCN(c2ccccn2)CC1 | -16% | x | -1% | 5%[10 µM] | 18%[9.22 µM] | u
CC(=O)Nc1ccccc1OP1(=O)COc2ccccc2OC1 | 4% | -5% | 3% | 11%[0.074 µM] | 0% | 1% | HPGD inh cf=-11%
COc1ccc(OC)c(N2C(=O)NC(=O)C3(Cc4cc(C)ccc4N(C)C3)C2=O)c1 (configuration not stated) | -3% | -11% | u | -14% | 8% | 6%
CN1C2CCCC1CC(=O)C2 | 6% | x | x | x | x | x
O=C(O)CCn1cc(C=C2C(=O)NC(=S)NC2=O)c(-c2ccccc2)n1 | -7% | x | 1.1µM* | 4% | 4% | 1%
COc1cc2c(cc1OC)[C@@H]1C(=O)c3ccc4oc(C(C)C)cc4c3OC1CO2 (some centres not stated) | -10% | u | 0% | -164% | x | -22%
Cc1cc(N2C(=O)C3CCCN3C2c2sccc2C)no1 (configuration not stated) | -2% | x | 1.6µM* | -9% | u | 2%
O=C1NC(=O)N(CCc2ccc(F)cc2)C(=O)/C1=C/c1cccs1 | -5% | x | 1.4µM* | -12% | 0% | 6%
COc1cccc(CN2CCN(C(=O)COc3ccc4ccccc4c3)CC2)c1 | -4% | -7% | 25µM* | -20% | 4%[9.22 µM] | 2%
O=[N+]([O-])c1ccc(F)c([N+](=O)[O-])c1 | 14%[21.7 µM] | -24% | 20µM* | 9% | 7% | x
C(#CCN1CCOCC1)COC/C=C/c1ccccc1 | 3% | -10% | 6% | -7% | -3% | -6%
CC(C)c1ccc(N2C(=O)NC(=O)/C(=C\C=C\c3ccco3)C2=O)cc1 | -9% | x | 22% | -77% | u | -9%
CCN(CC)c1ccc(CC2C(=O)N(C)C(=O)N(C)C2=O)cc1 | -6% | -13% | 4.5µM* | 3% | 19% | -4%
COc1ccc2c(c1)CCC1C2CC[C@@]2(C)C1CC[C@@H]2NCCCCCCN1C(=O)C=CC1=O (some centres not stated) | 11% | -12% | 0.5µM* | x | x | -1% | ALDH1A1 inh-2=5µM*
O=C(COc1ccc(Cl)cc1)N1CCN(Cc2ccccc2)CC1 | 3% | 1% | 1% | 3% | -30% | 10%
Nc1ncnc2c1nc(Sc1ccc(Cl)cc1)n2[C@@H]1O[C@@H]2COP(O)(=S)O[C@H]2[C@H]1O (some centres not stated) | 2% | x | x | x | x | x
O=C1NC(=O)[C@]2(Cc3ccccc3N3CCN(c4ccccc4)CC32)C(=O)N1c1ccccc1 (some centres not stated) | -7% | -9% | 25µM* | -5% | 11% | -8%
Oc1ccc(/C=N/NP(=S)(c2ccccc2)c2ccccc2)cc1O | -6% | -12% | 6% | u | u | u
CCCCN1C(=O)NC(=O)C2(Cc3cc(C)ccc3N(C)C2)C1=O (configuration not stated) | 15% | -10% | 10µM* | -25% | -5% | 6%
COc1ccc(N2C(=O)NC(=O)/C(=C\c3ccc([N+](=O)[O-])s3)C2=O)cc1 | -23% | x | 40µM* | -29% | -13% | 25µM*
Cc1ccc(/C=C2\C(=O)NC(=S)N(c3ccc(F)cc3)C2=O)s1 | -1% | x | u | -28% | 3% | -1%
